Measured values published in PubChem BioAssay (NCI).
The panel holds about 83,000 compounds, 20% with a hit somewhere; the sample as a whole holds those more often.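 Note: values are percent growth. 100 is the growth of untreated cells, values between 100 and 0 indicate rising inhibition; between -100 and 0 indicates cell death.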 Active and inactive are the calls of the source.

What follows are compounds tested on SK-MEL-2 melanoma (assay: NCI-60 one-dose screen, 48 h (100 = growth as untreated, 0 = no growth, -100 = all killed)). Settings: 10 µM unless noted.
Experimental: Growth inhibition of the SK-MEL-2 human tumor cell line is measured as a screen for anti-cancer activity. Cells are grown in 96 well plates and exposed to the test compound for 48 hours. Compounds are tested at a single concentration, which is 10^-5 M for most compounds. The reported endpoint is percent growth (GI% or GIPRCNT), where numbers from 0 - 100% represent growth inhibition, and numbers from -100% - 0 represent cell death. For example, a value of 40 represents 60% growth inhibition. A value of 0 means no net growth occurred over the course of the experiment. A value of -40 indicates 40% of cells at the beginning of the experiment died by the end of the experiment. A value of -100 means all cells are dead at the end of the experiment.
NCI-60 Human Tumor Cell Lines Screen was performed using the standard one-dose NCI protocol, which is described in more detail at https://dtp.cancer.gov/discovery_development/nci-60/default.htm.
Compounds with GIPRCNT values below 10 were considered active. Activity score was based on GIPRCNT using the following formula: […]
Score is 0 for GIPRCNT values of 100 or above, 50 for GIPRCNT values of 0, and 100 for GIPRCNT values of -100.

| SMILES | growth |
| --- | --- |
| CCC(=O)Nc1ccccc1C#C/C=C\C#Cc1ccccc1SC | 28% (inactive) |
| O=[N+]([O-])c1ccc(S(=O)(=O)N2CCN(c3ccnc4cc(Cl)ccc34)CC2)c([N+](=O)[O-])c1 | 101% (inactive) |
| CCC(=O)Oc1cc(/C=C/C(=O)O[C@H]2C[C@H]3CN4CCc5c([nH]c6cc(OC)ccc56)[C@@H]4C[C@@H]3[C@@H](C(=O)OC)[C@@H]2OC)ccc1OC | 101% (inactive) |
| COc1cc2nc(N3CCC[C@@H](NC4=CC(=O)c5ccccc5C4=O)C3)nc(N)c2cc1OC | 109% (inactive) |
| O=C(Cc1c(F)cccc1Cl)Nc1ccc(S(=O)(=O)Nc2ncccn2)cc1 | 73.1% (inactive) |
| O=C1NC(Cc2c[nH]c3ccccc23)C(=O)N1Cc1ccc(Cl)cc1 (stereo not given) | 66.3% (inactive) |
| COC(=O)CCCCCN=Cc1c(O)c(O)c(C(C)C)c2cc(C)c(-c3c(C)cc4c(C(C)C)c(O)c(O)c(C=NCCCCCC(=O)OC)c4c3O)c(O)c12 | 10.4% (inactive) |
| COc1ccc(/C=C/C(=O)c2cccc(B(O)O)c2)cc1O | 107% (inactive) |
| Cc1cc2c(C(C)C)c(O)c(O)c(C=NCCCCC(=O)O)c2c(O)c1-c1c(C)cc2c(C(C)C)c(O)c(O)c(C=NCCCCC(=O)O)c2c1O | 43.6% (inactive) |
| CCn1cc(C(=O)O)c(=O)c2cc(F)c(N3CCN(S(=O)(=O)c4ccc(OC)c(OC)c4)CC3)cc21 | 91.8% (inactive) |
| CCCCCC(=O)OCc1ccccc1 | 92.7% (inactive) |
| COc1cc(C2C=C(C)N=C3SC=C(C)N32)cc(OC)c1OC (stereo not given) | -39.5% (active) |
| Cc1oc2nc[nH]c(=O)c2c1C(=O)/C=C/c1ccc(Cl)cc1 | 55.7% (inactive) |
| COc1cccc2cc(-c3cc4ccccc4[nH]3)/c(=N/C(=S)Nc3ccccc3)oc12 | 91.5% (inactive) |
| Nc1nc(-c2cc3ccccc3o2)cc(=O)c(=O)[nH]1 | 98.9% (inactive) |
| COC1=CC(c2ccc[nH]2)=N/C1=C\c1[nH]c(C)c(C(=O)CCCCC(=O)NCc2ccccc2)c1C | 97.1% (inactive) |
| COc1cc(NC(=O)CSc2nc3ccc(C)cc3c(=O)n2-c2ccccc2)cc(OC)c1OC | 86.5% (inactive) |
| Cc1ccnc2nc(C(=O)OCC(=O)Nc3ccc(-c4ccccc4)cc3)nn12 | 77.3% (inactive) |
| CN(C)c1nc(N)c(N=O)c(N)n1 | 104% (inactive) |
| C#CCC1(c2ccc(F)c(F)c2)NS(=O)(=O)c2ccccc21 (stereo not given) | 91.2% (inactive) |

| SMILES | growth |
| --- | --- |
| O=C1CCCCN1CCCCC#Cc1ccccc1C#Cc1ccc([N+](=O)[O-])cc1 | 5.87% (active) |
| Cc1cc2c(c(=O)o1)C(c1ccc(OC(=O)N3CCOCC3)cc1)C(C#N)=C(N)O2 (stereo not given) | 91.3% (inactive) |
| CC(C)N(Cc1ccc(CN(C(=O)CCl)C(C)C)cc1)C(=O)CCl | 44.9% (inactive) |
| NC(=O)c1cccc(N2Cc3ccccc3OC3=C2C(=O)c2c(O)ccc(O)c2C3=O)c1 | -38.7% (active) |
| CN1CCN(CCCOc2ccc3nc(Nc4ccc(C(F)(F)F)c(Cl)c4)ccc3c2)CC1 | 8.88% (active) |
| CCN1C(=O)N(CC)C2C1NN=c1s/c(=C\c3ccccn3)c(=O)n12 (stereo not given) | 39.9% (inactive) |
| Cc1ccc2nc(-c3c(N)n[nH]c3CCCO)[nH]c(=O)c2c1 | 108% (inactive) |
| COc1ccc(C(=O)c2cc(OC)c(OC)c(OC)c2)cc1/C=C/C(=O)c1ccc(OC)c(OC)c1 | 20.9% (inactive) |
| COc1ccc(C2=CC(c3ccc(Oc4ccnc5cc(Cl)ccc45)c(OC)c3)c3c(nc(OC)[nH]c3=O)N2)cc1 (stereo not given) | 91.9% (inactive) |
| O=C(OCCCCOC(=O)n1cnc2ccccc21)n1cnc2ccccc21 | 101% (inactive) |
| CC(Br)C(O)c1cc2c(cc1Br)OCO2 (stereo not given) | 115% (inactive) |
| CCCCCCCN(CCCCCCC)C(=N)c1ccc(OC)c2ccccc12 | -82.5% (active) |
| COc1ccc(/C=C\c2cc(OC)c(OC)c(OC)c2)c(NS(=O)(=O)c2ccc(C(C)(C)C)cc2)c1O | -2.03% (active) |
| CN(C)C/C=C/C(=O)Nc1cc2c(Nc3ccc(F)c(Cl)c3F)ncnc2cc1OCCOC(F)F | 44.1% (inactive) |
| COc1ccc(NC(=O)c2cc3ccccc3nc2Nc2cc(OC)c(OC)c(OC)c2)cc1 | 89.2% (inactive) |
| Nc1nc(Cl)c2c(ncn2Cc2ccc(CCl)cc2)n1 | 98.6% (inactive) |
| CC(C)(C)OC(=O)N[C@@H](Cc1ccccc1)C(=O)N(Cc1ccccc1)C1(C(=O)NCc2ccccc2)CCN(Cc2ccccc2)CC1 | 55.9% (inactive) |
| COc1ccc(/C=C/C(=O)c2ccc(NC(=O)CN3CCN(c4cc5c(cc4F)c(=O)c(C(=O)O)cn5C4CC4)CC3)cc2)cc1 | 117% (inactive) |
| COc1ccc(/C(=N/O)c2cc(F)c(F)c(OC)c2F)cc1O | 3.65% (active) |
| Clc1ccc(/C=C/c2nc(N3CCOCC3)c3nc(Cl)c(Cl)cc3n2)cc1 | 110% (inactive) |
